In the supplement of paper PMC6555819:

How the values were obtained:
Test in all cases: PBM binding z-score (relative to random genomic background probes); higher = stronger binding; sequences stand for … in GC…GCGATTGACAGCGTAGAATGAAGG
[1] = test system: FXR:RXRa (NR concentration 270 nM, RXRa partner concentration 90 nM)
In short: (§1)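 Custom Agilent 4×180K protein-binding microarrays carried double-stranded probes. Their 34-nt variable regions held direct-repeat seeds, single-nucleotide variants, half-site ablations and random human genomic background sequences. Arrays were incubated 1 h with ligand-free nuclear receptor dimers in PBS pH 7.4, 2% milk, 0.02% Triton X-100, 1 mM DTT, 0.2 mg/mL BSA and 0.4 mg/ml salmon testes DNA. Antibodies against each partner (one per run) detected binding, and scanned fluorescence was regression-normalized. Binding z-scores use random background probes as reference.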

[2] = test system: LXRa:RXRa (NR concentration 270 nM, RXRa partner concentration 90 nM)
In short: as §1

[3] = test system: LXRa homodimer (NR concentration 270 nM)
In short: as §1

[4] = test system: LXRb:RXRa (NR concentration 270 nM, RXRa partner concentration 90 nM)
In short: as §1

[5] = test system: LXRb homodimer (NR concentration 270 nM)
In short: as §1

[6] = test system: PPARa:RXRa (NR concentration 270 nM, RXRa partner concentration 90 nM)
In short: as §1

[7] = test system: PPARg:RXRa (NR concentration 180 nM, RXRa partner concentration 90 nM)
In short: as §1

[8] = test system: PPARg:RXRa 270nM:90nM, anti-RXR (NR concentration 270 nM, RXRa partner concentration 90 nM)
In short: as §1

[9] = test system: PPARg:RXRa 30nM:10nM, anti-RXR (NR concentration 30 nM, RXRa partner concentration 10 nM)
In short: as §1

[10] = test system: PPARg:RXRa 90nM:30nM, anti-RXR (NR concentration 90 nM, RXRa partner concentration 30 nM)
In short: as §1

[11] = test system: PPARg:RXRa DBDmut IVT, anti-RXR (DBD mutation: RXRa K156A/R161A, NR concentration 270 nM, RXRa partner concentration 90 nM)
In short: as §1

[12] = test system: PPARg:RXRa IVT, anti-PPARg (NR concentration 270 nM, RXRa partner concentration 90 nM)
In short: as §1

[13] = test system: PPARg DBDmut:RXRa IVT, anti-PPARg (DBD mutation: PPARg1 K132A/R137A, NR concentration 270 nM, RXRa partner concentration 90 nM)
In short: as §1

[14] = test system: PPARg DBDmut IVT, anti-PPARg (DBD mutation: PPARg1 K132A/R137A, NR concentration 270 nM)
In short: as §1

[15] = test system: PPARg homodimer (NR concentration 180 nM)
In short: as §1

[16] = test system: PXR:RXRa (NR concentration 270 nM, RXRa partner concentration 90 nM)
In short: as §1

[17] = test system: PXR homodimer (NR concentration 270 nM)
In short: as §1

[18] = test system: RARa:RXR (NR concentration 270 nM, RXRa partner concentration 90 nM)
In short: as §1

[19] = test system: RARa homodimer (NR concentration 270 nM)
In short: as §1

[20] = test system: RARb:RXRa (NR concentration 270 nM, RXRa partner concentration 90 nM)
In short: as §1

Sequence	PBM binding z-score [1]	PBM binding z-score [2]	PBM binding z-score [3]	PBM binding z-score [4]	PBM binding z-score [5]	PBM binding z-score [6]	PBM binding z-score [7]	PBM binding z-score [8]	PBM binding z-score [9]	PBM binding z-score [10]	PBM binding z-score [11]	PBM binding z-score [12]	PBM binding z-score [13]	PBM binding z-score [14]	PBM binding z-score [15]	PBM binding z-score [16]	PBM binding z-score [17]	PBM binding z-score [18]	PBM binding z-score [19]	PBM binding z-score [20]
CCTTACGGGTCACTGACAGGTCATAGCATTTGGA	5.83	5.72	2.3	4.51	-0.00143	5.36	4.81	5.35	2.02	4.03	3.69	3.99	0.0751	0.785	4.06	5.34	0.53	6.69	1.34	4.53
GCTAGTGGGTCAGTAAAAGGTCACACACCGGTCG	4.47	4.77	4.65	4.61	0.38	5.24	6.44	5.98	3.57	5.34	6.37	6.63	1.17	1.14	6.87	5.62	1.8	7.01	2.96	5.12
CCTAGTTGGGCAGGAGGTCACACACCGGATATGA	2.73	2.97	1.41	2.79	-0.389	3.7	3.31	4.01	1.77	3.33	0.343	2.59	-0.448	-0.00376	2.16	3.77	0.916	3.7	1.59	3.15
TATTGTAGATCAAAGGTTAAGAAAGCCGAAGCCT	1.52	2.61	0.529	2.07	0.724	4.99	8.15	8.41	7.59	9.21	1.27	4.2	1.1	1.23	1.87	2.16	0.399	3.1	0.703	2.07
CCTACTGGGCCAAAGGCCATTGATTCCAATGCTC	-0.204	-0.344	-0.23	-0.115	-0.699	3.51	7.53	7.54	6.63	7.44	3.67	4.27	-1.16	-0.289	0.544	-0.131	-0.371	0.0662	-0.609	0.924
CCTACTGGGGCACGAAAGGTCATTGATTCAGTGA	4.09	5.15	4.81	4.57	0.0561	4.99	6.01	5.54	2.79	4.75	5.75	6.88	0.869	0.0108	3.09	5.68	1.16	5.47	0.333	4.41
CCTACTGGGCCATTCAGAGGTTATTGATCATATG	0.119	0.693	0.815	0.664	-0.334	1.55	0.601	1.23	0.0553	0.458	4.41	3.71	0.418	0.252	0.658	0.724	0.159	0.877	0.171	0.712
AGTCAAAGTTGATCTAGGTAACGTAAGATATGCT	-0.0957	-0.391	-0.431	-0.102	-0.616	0.713	1.39	1.2	0.421	0.958	0.813	2.74	0.517	1.07	-0.371	-0.212	-0.146	-0.0598	-0.276	0.672
CCTTACGGGTAACTCCAGGTTATAGCATCGGAGT	0.565	7.03	3.25	4.13	0.0113	0.572	0.317	0.049	-0.487	-0.0126	0.404	0.565	0.241	-0.665	0.705	0.705	0.14	0.64	0.018	0.315
CGTCCAAGGTCATGGGAGGTCAGTGAAGACAGAT	7.92	7.36	5.12	6.35	0.656	6.08	6.25	6.11	2.74	5.07	2.93	4.47	0.44	-0.0199	4.73	7.17	5.18	6.5	2.4	5.61
GCTCGGAGGACAAGGTCACAGCTTTGTCCGTAGA	4.17	3.99	0.175	3.17	0.142	4.56	3.68	4.17	1.12	2.98	0.831	3.16	0.822	-0.625	2.33	3.9	0.00215	4.35	0.243	4.21
AGTCAAAGTTCATCTAGGTATCGTAAGATATGCT	6.52	5.79	5.29	3.63	2.09	4.52	6.38	5.82	3.16	5.19	0.0537	2.59	0.906	0.493	2.49	5.11	5.44	3.62	1.32	4.95
GATACAGGGTCAGCTAGAGGGCAGAGTATGGAAA	4.97	3.61	0.31	3.04	-0.0711	4.5	4.11	3.6	0.823	2.38	1.36	2.69	1.37	0.18	4.2	4.38	0.747	5.63	1.68	4.51
CCTACTGGGCCATACAGAGGTCATTGATCATATG	2.83	4.1	5.31	3.73	0.274	3.89	2.98	3.58	1.03	2.85	4.36	4.21	1.03	0.445	4.53	5.28	2.92	5.24	1.8	3.12
ACTCGGAGGACAAATGTCAGAGCTACGCCAGTGA	-0.155	-0.111	-0.289	-0.522	-0.374	0.306	1.34	1.99	0.613	1.36	0.158	0.0513	0.143	-1.07	-0.0876	-0.536	-0.343	-0.444	-0.635	1.44
